TCR act: activators of T cell receptors; 330,000 tested, under 10 active; primary human leukocytes, anti-CD3, IL-2 HTRF, 48 h; AID 504894; Potency, µM (series often up to 9.22 µM), hits mostly activators
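Activity was scored as IL-2 release from primary human leukocytes given only a TCR signal (a-CD3 beads) plus compound for 48 hr. Detection used a two-antibody HTRF format read at 665nm.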
Sfp inh: inhibitors of Bacillus subtilis Sfp phosphopantetheinyl transferase; Q9F4F7; Biochemical Sfp PPTase activity, qHTS; Potency, µM, actives largely listed as inhibitors; actives 3.5% (n = 310,000); AID 1490;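 also: the enzyme is Sfp with the accession as filed and its product quenches rhodamine fluorescence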
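Sfp 15 nM + cpd, 15 min RT; start w/ rhodamine-CoA 5 uM, BHQ-2-YbbR 12.5 uM (final); 50 mM Hepes pH 7.6, 10 mM MgCl2, 0.01% NP-40, 0.01% BSA; read 525/598 nm at 0 and 30 min.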
uPA surface inh: inhibitors of cell surface uPA generation; cell surface uPA generation assay, qHTS; Potency, µM (series often up to 38.3 µM), actives largely listed as inhibitors; actives 0.31% (n = 330,000); active = well fitted inhibition curve with a large enough effect; tested in mouse RAW 264.7 cells; also: nearly all actives have a fitted effect of over 55% in size
ClpP mod: qHTS Assay for Activators of ClpP. actives 1.9% (n = 340,000). purified B. subtilis ClpP, FRET peptide cleavage, 20 min. Potency, µM (titrated, usually from 57.5 µM). ATP-dependent Clp protease proteolytic subunit (Bacillus subtilis (strain 168)), P80244; active = well fitted falling curve with a large enough effect; also: the source files actives as falling curves though it sought activators and does not explain the sign; nearly all actives have a fitted effect of over 65% in size
Target sequence (P80244 whole entry, looked up): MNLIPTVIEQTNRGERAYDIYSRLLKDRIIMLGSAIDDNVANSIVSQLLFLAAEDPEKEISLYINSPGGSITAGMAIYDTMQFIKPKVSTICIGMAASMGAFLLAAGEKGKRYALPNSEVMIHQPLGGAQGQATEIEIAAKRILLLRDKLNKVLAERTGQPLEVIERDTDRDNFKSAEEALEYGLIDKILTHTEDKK
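FRET quenching reversal measured ClpP activation: 10 microg/mL B. subtilis ClpP at pH 8 with the FRET-FV decapeptide, read at 430 nm after 320 nm excitation. The 20-min minus 0-min signal was scaled between DMSO/no-enzyme wells and ADEP (5.8 microM final).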
A number is an active result; 0 = inactive; ? = inconclusive; - = no result shown. The list is not random: actives were taken first. Their share in the collection is about 4.2%. Unless noted, calls follow the shape of the dose curve; as a rule, active = well fitted curve in the direction sought with a large enough effect; inconclusive = small, poorly fitted or top-dose-only effect, or another doubt; inactive = no such curve, though single readings can be large; an effect the other way counts as inactive or inconclusive.

SMILES | TCR act | Sfp inh | uPA surface inh | ClpP mod
Cc1cccc2nc(CSc3nc4cc([N+](=O)[O-])ccc4s3)cn12 | 0 | 0 | 0 | 0
COc1cc2c(cc1OC)CN(c1ccc3ccccc3n1)CC2 | 0 | 56µM | 0 | -
CCNC(=S)N/N=C/c1ccccc1[N+](=O)[O-] | 0 | 0 | 0 | -
Cc1cccc2cc(CN(Cc3nnnn3Cc3ccco3)C3CCCC3)c3nnnn3c12 | 0 | 0 | 0 | 0
COC(=O)c1cc(COc2ccc3c4c(c(=O)oc3c2)CCCC4)c(C)o1 | 0 | 0 | 0 | 0
CC(NC(=O)NC(N)=O)(C(F)(F)F)C(F)(F)F | - | 0 | 0 | 0
Cc1ccc(N=Cc2sc(O)c3ccccc23)c(C)c1 | 0 | 22µM | 0 | 0
COc1ccc(-n2nc(C(=O)NCCc3ccc(OC)c(OC)c3)c3c4ccccc4n(C)c3c2=O)cc1 | - | - | - | 0
O=C(Cc1cccs1)NCCS(=O)(=O)N1CCN(c2ccccc2)CC1 | - | - | - | 0
CCN(CC)CCOc1cc2c(nn1)Oc1ccccc1N2C | 0 | 0 | 0 | 13µM
O=C(/C=C/c1ccco1)Nc1cccnc1 | - | 25µM | 0 | -
Cn1cccc1/C=C1\SC(=S)N(NC(=O)c2ccccc2O)C1=O | 0 | ? | 0 | -
CCN(C(=O)COC(=O)c1ccccc1NCc1ccco1)c1c(N)n(Cc2ccccc2)c(=O)[nH]c1=O | 0 | - | 0 | 0
Cc1ccc(NC(=O)c2sc(=S)n(-c3cc(C)ccc3F)c2N)cc1 | 0 | 50µM | 0 | 0
CCCC[n+]1c(/C=C/c2c(OC)cc(OC)cc2OC)ccc2ccccc21 | - | - | - | 0
COCCc1nn2c(=O)cc(COC(=O)c3ccccc3C)nc2s1 | - | - | - | 0
Cc1cc(C)c(S(=O)(=O)/N=C2/C=C(Sc3ncn[nH]3)C(=O)c3ccccc32)cc1C | 0 | 1µM | 0 | 0
O=C(CCC(=O)Nc1ccc(F)cc1)N/N=C/c1ccncc1 | 0 | 45µM | 0 | -
Cc1ccc(CNC(=O)C(=O)NCC(c2ccco2)S(=O)(=O)c2ccc(C)cc2)cc1 (stereo not drawn) | - | - | - | 0
O=C(Nc1cc(Cl)ccc1-n1cncn1)c1ccc(Br)o1 | 0 | - | 0 | 0
N=C1/C(=C\c2coc3ccccc3c2=O)C(=O)N=C2SC(c3ccncc3)=NN12 | 0 | 0 | 0 | -
COCc1cc(C)[nH]c(=O)c1C#N | 0 | 0 | 0 | 2.8µM
COc1cccc(S(=O)(=O)N2CCN(c3nc(-c4cccs4)nc4ccccc34)CC2)c1 | - | - | - | 0
Cc1cc(/C=N/N2CCN(C)CC2)c(C)n1-c1ccc(Cl)cc1 | 0 | 0 | 0 | -
CC1CCCC2(C1)NC(=S)N(c1ccccc1)N2 (stereo not drawn) | 0 | 50µM | 0 | 0
SMILES | TCR act | Sfp inh | uPA surface inh | ClpP mod
CCOc1ccc(C(c2c(O)cc(C)n(CCOC)c2=O)N2CCN(c3ccccc3)CC2)cc1 (stereo not drawn) | - | - | - | 0
O=C(COC(=O)C1(c2ccc(F)cc2)CCCC1)NCc1ccco1 | 0 | 56µM | 0 | -
O=C1C=CC(=O)N1Cc1ccccc1 | 0 | 18µM | 7.9µM | 0
O=C(Nc1ccc2nc(SCC(=O)N3CCOCC3)sc2c1)c1ccc(F)cc1 | - | - | - | 0
CC(C)COc1ccc(C(=O)OC2CC(C)(C)OCC2CN(C)C)cc1 (stereo not drawn) | 0 | 0 | 0 | 20µM
Cc1ccc(-n2c(=S)[nH]c3sc4c(c3c2=O)CCc2ccccc2-4)cc1 | 0 | 0 | 0 | 0
O=C(Nc1ccccc1O)c1ccc(NS(=O)(=O)c2cccc3cccnc23)cc1 | 0 | 0 | 7.1µM | 0
C=CCNc1nc(NCCOc2ccccc2Cl)c2sc(-c3ccccc3)cc2n1 | - | - | - | 28.2µM
CCCNC(=S)Nc1ccc2nc(-c3ccccn3)c(-c3ccccn3)nc2c1 | 0 | 18µM | 0 | 0
O=C(Nc1nnc(-c2ccncc2)o1)c1cccc(N2C(=O)CCC2=O)c1 | 0 | 56µM | 0 | -
Cc1cccc(NC(=O)CN2C(=O)N/C(=C\c3cccn3-c3cccc(C(=O)O)c3)C2=O)c1 | 0 | 50.1µM | 0 | -
